Assay results published in PubChem BioAssay (EPA / NIEHS).
“And” between values parts separate entries of the source, which are not always exact repeats. Identical values can stand only once. Records with an inconclusive call do not appear. A structure can be active in one record and inactive in another. The source made the active and inactive calls. How the source made its calls: active means hit-call score of the fitted dose curve at least 0.9, where 1 is the maximum; inconclusive means response in the unintended direction; inactive means score below 0.9.

Key:
[1] = target: Estrogen receptor beta (Homo sapiens) (UniProt Q92731); test: ATG_hERb_XSP1: Attagene TRANS-FACTORIAL Multi-Species (XSP1) HepG2 Assay for human Estrogen Receptor (ESR2) (AID 2283788)
Estrogen receptor beta (Homo sapiens), sequence (Q92731 whole entry, looked up, the tested form may be a part): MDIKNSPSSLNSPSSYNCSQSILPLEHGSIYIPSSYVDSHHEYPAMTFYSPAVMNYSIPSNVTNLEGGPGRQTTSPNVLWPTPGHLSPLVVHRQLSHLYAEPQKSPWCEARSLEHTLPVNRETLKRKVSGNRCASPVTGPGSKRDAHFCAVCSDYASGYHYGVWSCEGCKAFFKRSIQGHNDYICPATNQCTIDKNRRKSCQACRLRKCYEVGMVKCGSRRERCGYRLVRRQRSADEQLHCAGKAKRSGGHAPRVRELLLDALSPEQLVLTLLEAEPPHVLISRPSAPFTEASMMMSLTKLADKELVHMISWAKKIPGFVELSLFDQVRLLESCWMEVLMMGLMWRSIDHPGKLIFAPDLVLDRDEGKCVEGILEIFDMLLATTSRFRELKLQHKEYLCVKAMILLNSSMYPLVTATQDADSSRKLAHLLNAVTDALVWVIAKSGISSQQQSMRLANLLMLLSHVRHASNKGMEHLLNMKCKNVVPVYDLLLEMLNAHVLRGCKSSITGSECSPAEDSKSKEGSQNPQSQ
Method in brief: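 Read-out: reporter mRNA induction by RT-PCR, HpaI digestion and capillary electrophoresis fluorescence, fitted in positive direction relative to DMSO baseline. Human liver HepG2 cells expressing ERβ-Gal4 fusion, dosed 24 h, medium containing 3 nM 6-alpha-fluorotestosterone.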

[2] = target: GAL4 Transcription Factor (Internal Marker), GAL4 (gene 855828) (UniProt P04386); test: ATG_GAL4_XSP1: Attagene TRANS-FACTORIAL Multi-Species (XSP1) HepG2 Assay for GAL4 Transcription Factor (Internal Marker) (AID 2283789)
GAL4 Transcription Factor (Internal Marker), GAL4 (gene 855828), sequence (P04386 whole entry, looked up, the tested form may be a part): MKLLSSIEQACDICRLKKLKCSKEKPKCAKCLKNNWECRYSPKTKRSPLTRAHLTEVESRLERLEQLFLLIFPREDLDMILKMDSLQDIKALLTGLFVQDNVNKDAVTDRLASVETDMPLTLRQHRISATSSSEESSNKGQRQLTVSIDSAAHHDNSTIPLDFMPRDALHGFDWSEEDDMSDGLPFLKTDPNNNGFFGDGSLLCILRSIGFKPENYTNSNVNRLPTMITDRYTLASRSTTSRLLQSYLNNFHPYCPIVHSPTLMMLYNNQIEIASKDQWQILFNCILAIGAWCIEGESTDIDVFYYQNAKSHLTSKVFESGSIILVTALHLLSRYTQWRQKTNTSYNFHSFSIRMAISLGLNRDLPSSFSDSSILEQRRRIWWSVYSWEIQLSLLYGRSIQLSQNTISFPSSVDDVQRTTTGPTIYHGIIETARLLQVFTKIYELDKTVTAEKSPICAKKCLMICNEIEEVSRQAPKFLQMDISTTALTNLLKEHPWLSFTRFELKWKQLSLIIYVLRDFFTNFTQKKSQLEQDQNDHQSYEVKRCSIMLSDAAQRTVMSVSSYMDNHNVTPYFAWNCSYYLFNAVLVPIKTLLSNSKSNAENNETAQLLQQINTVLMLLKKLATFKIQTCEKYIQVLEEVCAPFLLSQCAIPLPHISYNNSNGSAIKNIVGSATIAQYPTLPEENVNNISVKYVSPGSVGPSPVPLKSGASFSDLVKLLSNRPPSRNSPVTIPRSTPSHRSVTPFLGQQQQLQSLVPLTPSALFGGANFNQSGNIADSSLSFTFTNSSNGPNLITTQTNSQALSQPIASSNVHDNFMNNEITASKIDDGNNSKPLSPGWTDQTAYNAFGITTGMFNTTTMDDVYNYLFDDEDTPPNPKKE
Method in brief: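 HepG2 cells transiently transfected with multiplexed GAL4-UAS reporter units were exposed for 24 h with 3 nM 6-alpha-fluorotestosterone present. Reporter mRNA was quantified by RT-PCR, FAM labelling, HpaI digestion and capillary electrophoresis; background-control readout, gain-of-signal versus DMSO.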

[3] = ATG_M_06_XSP1: Attagene TRANS-FACTORIAL Multi-Species (XSP1) HepG2 Assay for M06 Transcription Factor (Internal Marker) (AID 2283790)
Method in brief: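 Transfected HepG2 multi-reporter system treated 24 h in the presence of 3 nM 6-alpha-fluorotestosterone. The M06 internal marker transcript was quantified by RT-PCR with capillary electrophoresis as a background control, and gain of signal was scored versus DMSO.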

[4] = ATG_M_61_XSP1: Attagene TRANS-FACTORIAL Multi-Species (XSP1) HepG2 Assay for M61 Transcription Factor (Internal Marker) (AID 2283797)
Method in brief: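 HepG2 cells transiently transfected with multiplexed GAL4-driven reporter units, dosed 24 h with 3 nM 6-alpha-fluorotestosterone present. Reporter mRNA quantified by RT-PCR, 6-FAM labelling, HpaI digestion and capillary electrophoresis; internal-marker background control, gain of signal versus DMSO.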

[5] = target: mouse Peroxisome Proliferator-activated Receptor gamma (PPARg), Pparg (gene 19016) (UniProt P37238); test: ATG_mPPARg_XSP1: Attagene TRANS-FACTORIAL Multi-Species (XSP1) HepG2 Assay for mouse Peroxisome Proliferator-activated Receptor gamma (PPARg) (AID 2283802)
mouse Peroxisome Proliferator-activated Receptor gamma (PPARg), Pparg (gene 19016), sequence (P37238 whole entry, looked up, the tested form may be a part): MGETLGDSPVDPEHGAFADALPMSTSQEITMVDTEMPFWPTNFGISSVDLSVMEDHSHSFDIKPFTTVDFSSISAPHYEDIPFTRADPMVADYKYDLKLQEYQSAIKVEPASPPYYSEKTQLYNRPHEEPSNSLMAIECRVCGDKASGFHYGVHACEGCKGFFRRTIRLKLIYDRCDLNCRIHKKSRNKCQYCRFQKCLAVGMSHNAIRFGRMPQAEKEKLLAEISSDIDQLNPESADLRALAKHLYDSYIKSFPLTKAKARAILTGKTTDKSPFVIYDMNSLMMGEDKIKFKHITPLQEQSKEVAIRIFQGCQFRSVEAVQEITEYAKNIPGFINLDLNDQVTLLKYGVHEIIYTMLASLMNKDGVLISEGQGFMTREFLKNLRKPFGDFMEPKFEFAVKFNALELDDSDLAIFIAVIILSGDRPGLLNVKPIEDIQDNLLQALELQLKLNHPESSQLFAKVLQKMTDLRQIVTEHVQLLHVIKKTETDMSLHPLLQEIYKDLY
Method in brief: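 HepG2 cells transiently transfected with GAL4-UAS reporter units driven by mouse PPARg–GAL4 chimera; 3 nM 6-alpha-fluorotestosterone present. After 24 h dosing, reporter mRNA quantified by RT-PCR, fluorescent labelling and capillary electrophoresis; gain of signal versus DMSO.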

[6] = target: Nuclear receptor subfamily 1 group I member 2 (Mus musculus) (UniProt O54915); test: ATG_mPXR_XSP1: Attagene TRANS-FACTORIAL Multi-Species (XSP1) HepG2 Assay for mouse Pregnane X Receptor (PXR) (AID 2283803)
Nuclear receptor subfamily 1 group I member 2 (Mus musculus), sequence (O54915 whole entry, looked up, the tested form may be a part): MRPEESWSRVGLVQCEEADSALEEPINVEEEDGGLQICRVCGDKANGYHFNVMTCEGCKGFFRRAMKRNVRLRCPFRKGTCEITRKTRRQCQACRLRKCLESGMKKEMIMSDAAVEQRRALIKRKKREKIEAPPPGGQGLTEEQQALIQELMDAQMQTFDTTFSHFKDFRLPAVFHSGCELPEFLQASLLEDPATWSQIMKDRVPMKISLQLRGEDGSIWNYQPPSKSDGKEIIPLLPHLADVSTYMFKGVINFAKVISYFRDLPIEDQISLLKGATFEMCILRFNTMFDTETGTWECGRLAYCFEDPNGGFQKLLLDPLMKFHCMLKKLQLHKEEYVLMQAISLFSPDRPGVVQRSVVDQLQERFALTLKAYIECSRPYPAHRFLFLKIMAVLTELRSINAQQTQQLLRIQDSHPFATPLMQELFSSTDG
Method in brief: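 Transiently transfected HepG2 cells expressing a receptor-Gal4 chimera drive a GAL4-UAS reporter; 3 nM 6-alpha-fluorotestosterone included. Reporter mRNA read 24 h post-dose by RT-PCR and capillary electrophoresis; gain of signal relative to DMSO.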

[7] = target: frog Thyroid hormone Receptor alpha (TRa), thra-a (gene 397942) (UniProt P15204); test: ATG_frTRa_XSP1: Attagene TRANS-FACTORIAL Multi-Species (XSP1) HepG2 Assay for frog Thyroid hormone Receptor alpha (TRa) (AID 2283804)
Method in brief: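 HepG2 cells transiently transfected with frog TRa-GAL4 chimeric reporter units, dosed 24 hr with 3 nM 6-alpha-fluorotestosterone present; reporter mRNA quantified by RT-PCR, fluorescent labelling and capillary electrophoresis, gain of signal versus DMSO.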

[8] = target: human Thyroid hormone Receptor alpha (TRa), THRA (gene 7067) (UniProt P10827); test: ATG_hTRa_XSP1: Attagene TRANS-FACTORIAL Multi-Species (XSP1) HepG2 Assay for human Thyroid hormone Receptor alpha (TRa) (AID 2283805)
human Thyroid hormone Receptor alpha (TRa), THRA (gene 7067), sequence (P10827 whole entry, looked up, the tested form may be a part): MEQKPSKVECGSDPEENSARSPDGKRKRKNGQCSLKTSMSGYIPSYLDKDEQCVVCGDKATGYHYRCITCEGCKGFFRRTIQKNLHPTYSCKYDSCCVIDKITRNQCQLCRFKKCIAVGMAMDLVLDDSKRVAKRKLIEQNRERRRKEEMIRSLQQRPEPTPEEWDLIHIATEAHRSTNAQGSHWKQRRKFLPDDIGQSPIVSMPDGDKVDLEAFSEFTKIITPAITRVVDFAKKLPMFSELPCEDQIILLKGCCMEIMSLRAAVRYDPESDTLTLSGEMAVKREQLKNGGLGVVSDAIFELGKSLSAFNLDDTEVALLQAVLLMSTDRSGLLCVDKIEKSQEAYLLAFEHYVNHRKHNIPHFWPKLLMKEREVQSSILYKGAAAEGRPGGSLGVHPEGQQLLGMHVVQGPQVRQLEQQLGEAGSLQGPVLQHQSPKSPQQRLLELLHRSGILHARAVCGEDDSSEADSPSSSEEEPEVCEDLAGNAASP
Method in brief: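 HepG2 cells transiently transfected with GAL4-UAS reporter units expressing chimeric NR-Gal4 proteins, dosed 24 hours with 3 nM 6-alpha-fluorotestosterone present. Reporter mRNA measured by RT-PCR and capillary electrophoresis; gain of signal fitted versus DMSO.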

[9] = tested on: turtle Thyroid Hormone Receptor, alpha (TRa), gene 101949057; test: ATG_trTRa_XSP1: Attagene TRANS-FACTORIAL Multi-Species (XSP1) HepG2 Assay for turtle Thyroid Hormone Receptor, alpha (TRa) (AID 2283806)
Method in brief: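 HepG2 cells transiently transfected with GAL4-UAS reporter units and chimeric receptor-Gal4 constructs, with 3 nM 6-alpha-fluorotestosterone present. Reporter mRNA was quantified 24 h after dosing by RT-PCR, 6-FAM labelling and capillary electrophoresis; gain of signal versus DMSO.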

[10] = target: zebrafish Thyroid Hormone Receptor alpha (TRa), thraa (gene 30670) (UniProt Q98867); test: ATG_zfTRa_XSP1: Attagene TRANS-FACTORIAL Multi-Species (XSP1) HepG2 Assay for zebrafish Thyroid Hormone Receptor alpha (TRa) (AID 2283807)
zebrafish Thyroid Hormone Receptor alpha (TRa), thraa (gene 30670), sequence (Q98867 whole entry, looked up, the tested form may be a part): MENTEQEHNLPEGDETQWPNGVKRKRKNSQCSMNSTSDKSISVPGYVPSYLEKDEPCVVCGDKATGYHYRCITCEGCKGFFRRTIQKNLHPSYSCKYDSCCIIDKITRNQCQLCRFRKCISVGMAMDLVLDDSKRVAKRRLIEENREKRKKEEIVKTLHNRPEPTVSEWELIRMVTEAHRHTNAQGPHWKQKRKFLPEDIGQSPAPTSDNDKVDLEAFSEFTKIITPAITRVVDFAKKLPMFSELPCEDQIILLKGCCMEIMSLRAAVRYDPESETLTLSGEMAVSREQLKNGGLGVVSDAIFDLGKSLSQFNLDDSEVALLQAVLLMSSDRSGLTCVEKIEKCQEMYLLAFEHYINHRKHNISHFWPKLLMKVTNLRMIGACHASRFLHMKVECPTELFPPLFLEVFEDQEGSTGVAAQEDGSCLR
Method in brief: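 HepG2 cells transiently transfected with GAL4-UAS reporter units including a zebrafish TRa–Gal4 chimera, dosed 24 h with 3 nM 6-alpha-fluorotestosterone present. Reporter mRNA quantified by RT-PCR and capillary electrophoresis; gain versus DMSO.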

[11] = target: human Thyroid hormone Receptor beta (TRb), THRB (gene 7068) (UniProt P10828); test: ATG_hTRb_XSP1: Attagene TRANS-FACTORIAL Multi-Species (XSP1) HepG2 Assay for human Thyroid hormone Receptor beta (TRb) (AID 2283808)
human Thyroid hormone Receptor beta (TRb), THRB (gene 7068), sequence (P10828 whole entry, looked up, the tested form may be a part): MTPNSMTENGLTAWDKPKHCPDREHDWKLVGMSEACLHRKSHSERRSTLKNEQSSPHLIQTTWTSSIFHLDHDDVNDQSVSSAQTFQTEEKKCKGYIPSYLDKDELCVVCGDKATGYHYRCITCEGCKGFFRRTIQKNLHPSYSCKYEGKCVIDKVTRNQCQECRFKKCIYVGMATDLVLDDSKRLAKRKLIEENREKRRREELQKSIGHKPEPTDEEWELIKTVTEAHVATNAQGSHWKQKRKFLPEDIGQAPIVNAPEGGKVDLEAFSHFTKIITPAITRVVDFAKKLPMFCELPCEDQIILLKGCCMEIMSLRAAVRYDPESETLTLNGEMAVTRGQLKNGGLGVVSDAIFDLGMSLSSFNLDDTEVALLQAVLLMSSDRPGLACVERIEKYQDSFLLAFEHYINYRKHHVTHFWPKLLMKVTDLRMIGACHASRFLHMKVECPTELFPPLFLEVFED
Method in brief: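 HepG2 cells transiently transfected with reporter units driving GAL4-UAS reporters for chimeric NR-Gal4 proteins; 24 h chemical exposure with 3 nM 6-alpha-fluorotestosterone present. Reporter mRNA quantified by RT-PCR and capillary electrophoresis, gain of signal versus DMSO.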

[12] = target: zebrafish Thyroid Hormone Receptor beta (TRb), thrb (gene 30607) (UniProt Q9PVE4); test: ATG_zfTRb_XSP1: Attagene TRANS-FACTORIAL Multi-Species (XSP1) HepG2 Assay for zebrafish Thyroid Hormone Receptor beta (TRb) (AID 2283809)
Method in brief: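 HepG2 cells transiently transfected with multiplexed GAL4-UAS reporter units expressing chimeric zebrafish TRb–Gal4. Dosed 24 h with 3 nM 6-alpha-fluorotestosterone present; reporter mRNA measured by RT-PCR, HpaI digestion and capillary electrophoresis; gain of signal versus DMSO.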

[13] = ATG_XTT_Cytotoxicity_XSP1: Cytotoxicity Assessment in the Attagene TRANS-FACTORIAL Multi-Species (XSP1) HepG2 Assay (AID 2283810)
Method in brief: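 XTT viability readout taken at 24 hours post-dosing in HepG2 liver cells co-treated with 3 nM 6-alpha-fluorotestosterone. Signal loss relative to DMSO controls reflects cytotoxicity.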

[14] = ATG_M_06_XSP2: Attagene TRANS-FACTORIAL Multi-Species (XSP2) HepG2 Assay for M06 Transcription Factor (Internal Marker) (AID 2283811);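 further: hits are increases in signal above the DMSO baseline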
Method in brief: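 HepG2 cells transiently transfected with GAL4-UAS multi-reporter constructs, dosed 24 h with 3 nM 6-alpha-fluorotestosterone plus 1.5 nM norgestrel present to stimulate androgen receptor. Reporter mRNA quantified by RT-PCR, 6-FAM labelling, HpaI digestion and capillary electrophoresis; gain-of-signal fitted versus DMSO baseline.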

[15] = tested on: turtle Estrogen Receptor (ERa), gene 101933533; test: ATG_trERa_XSP2: Attagene TRANS-FACTORIAL Multi-Species (XSP2) HepG2 Assay for turtle Estrogen Receptor (ERa) (AID 2283812);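 further: human HepG2 liver cells transiently expressing turtle ERa-Gal4 chimeric receptor; actives raise reporter signal above DMSO so AC50 reflects agonist activity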
Method in brief: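 HepG2 cells transiently transfected with GAL4-UAS reporter units expressing turtle ERa-Gal4 chimera. Reporter mRNA measured after 24 h dosing by RT-PCR, fluorescent labelling and capillary electrophoresis; gain of signal fitted versus DMSO.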

[16] = target: Estrogen receptor beta (Homo sapiens) (UniProt Q92731); test: ATG_hERb_XSP2: Attagene TRANS-FACTORIAL Multi-Species (XSP2) HepG2 Assay for human Estrogen Receptor (ERb) (AID 2283813);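 further: actives raise reporter mRNA above DMSO so AC50 reflects agonist induction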
Method in brief: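 HepG2 cells transiently transfected with GAL4-UAS reporter units and chimeric human ERb-Gal4, 24 h exposure. Reporter mRNA quantified by RT-PCR with FAM labelling, HpaI digestion and capillary electrophoresis; gain of signal versus DMSO.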

[17] = target: GAL4 Transcription Factor (Internal Marker), GAL4 (gene 855828) (UniProt P04386); test: ATG_GAL4_XSP2: Attagene TRANS-FACTORIAL Multi-Species (XSP2) HepG2 Assay for GAL4 Transcription Factor (Internal Marker) (AID 2283814);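 further: GAL4 reporter mRNA background control in MRTU transfected cells not a receptor target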
Method in brief: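 HepG2 cells transiently transfected with GAL4-UAS reporter units, stimulated with 3 nM 6-alpha-fluorotestosterone plus 1.5 nM norgestrel, dosed 24 h. Reporter mRNA by RT-PCR/capillary electrophoresis; gain-of-signal fit versus DMSO, background control.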

[18] = target: zebrafish Estrogen Receptor (ER1), esr1 (gene 259252) (UniProt P57717); test: ATG_zfER1_XSP2: Attagene TRANS-FACTORIAL Multi-Species (XSP2) HepG2 Assay for zebrafish Estrogen Receptor (ER1) (AID 2283816)
zebrafish Estrogen Receptor (ER1), esr1 (gene 259252), sequence (P57717 whole entry, looked up, the tested form may be a part): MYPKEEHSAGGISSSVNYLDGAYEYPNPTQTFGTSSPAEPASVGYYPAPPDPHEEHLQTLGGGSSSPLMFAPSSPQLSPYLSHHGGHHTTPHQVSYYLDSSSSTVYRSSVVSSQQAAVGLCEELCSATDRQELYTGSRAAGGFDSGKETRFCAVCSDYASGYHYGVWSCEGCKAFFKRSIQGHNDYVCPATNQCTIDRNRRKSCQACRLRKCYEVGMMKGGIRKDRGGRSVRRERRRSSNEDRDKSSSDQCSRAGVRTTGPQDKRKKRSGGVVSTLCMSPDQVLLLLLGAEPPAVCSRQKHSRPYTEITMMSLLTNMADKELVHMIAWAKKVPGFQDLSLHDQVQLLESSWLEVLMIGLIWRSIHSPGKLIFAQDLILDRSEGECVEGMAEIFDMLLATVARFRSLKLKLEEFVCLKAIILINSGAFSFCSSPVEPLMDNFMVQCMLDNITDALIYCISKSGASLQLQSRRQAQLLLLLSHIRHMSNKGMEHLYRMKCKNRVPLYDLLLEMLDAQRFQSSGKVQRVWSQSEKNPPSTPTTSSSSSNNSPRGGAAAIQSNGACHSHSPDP
Method in brief: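 HepG2 cells transiently transfected with a GAL4-UAS reporter and a chimeric zebrafish ER1-Gal4 construct, dosed 24 h. Reporter mRNA quantified by RT-PCR, labelling, HpaI digestion and capillary electrophoresis, relative to DMSO.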

[19] = target: chicken Estrogen Receptor (ERa), ESR1 (gene 396099) (UniProt P06212); test: ATG_chERa_XSP2: Attagene TRANS-FACTORIAL Multi-Species (XSP2) HepG2 Assay for chicken Estrogen Receptor (ERa) (AID 2283817);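 further: actives raise reporter signal above DMSO so AC50 reflects ER activation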
chicken Estrogen Receptor (ERa), ESR1 (gene 396099), sequence (P06212 whole entry, looked up, the tested form may be a part): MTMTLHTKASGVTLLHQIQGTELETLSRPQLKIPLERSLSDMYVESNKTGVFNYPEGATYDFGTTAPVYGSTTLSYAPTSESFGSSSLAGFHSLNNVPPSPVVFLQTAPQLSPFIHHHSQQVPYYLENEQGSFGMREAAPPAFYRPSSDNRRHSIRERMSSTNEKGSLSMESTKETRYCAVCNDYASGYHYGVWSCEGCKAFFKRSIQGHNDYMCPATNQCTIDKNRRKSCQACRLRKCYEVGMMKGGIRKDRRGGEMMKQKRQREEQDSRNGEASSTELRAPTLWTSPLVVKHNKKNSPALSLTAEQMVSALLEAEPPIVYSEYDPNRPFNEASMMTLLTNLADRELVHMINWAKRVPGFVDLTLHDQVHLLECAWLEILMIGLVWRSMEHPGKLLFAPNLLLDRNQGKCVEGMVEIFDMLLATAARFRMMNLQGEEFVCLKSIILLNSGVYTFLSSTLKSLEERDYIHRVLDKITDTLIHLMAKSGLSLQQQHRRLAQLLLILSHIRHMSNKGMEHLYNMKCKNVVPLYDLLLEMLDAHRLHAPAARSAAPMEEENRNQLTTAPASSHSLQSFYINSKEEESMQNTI
Method in brief: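 HepG2 cells transiently transfected with multiplexed GAL4-UAS reporter units expressing chimeric chicken ERa-Gal4; 24 h compound exposure. Reporter mRNA measured by RT-PCR with 6-FAM labelling, HpaI digestion and capillary electrophoresis; gain-of-signal fitted versus DMSO.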

Measured: AC50

O=C(c1ccc(O)cc1)c1ccc(O)cc1O
inactive: [2] | [3] | [4] | [5] | [6] | [7] | [8] | [9] | [10] | [11] | [12] | [13] | [14] | [17]
active: [1] 0.531 µM | [15] 3.24 µM | [16] 1.6 µM | [18] 4.75 µM | [19] 3.03 µM

COC(=O)c1c(C)cc(O)c(C)c1O
inactive: [14] | [17] | [18]
active: [15] 8.55 µM and 31.2 µM | [16] 8.13 µM and 12.3 µM | [18] 27.5 µM | [19] 19.8 µM and 28.8 µM
